# Activity calls are given as the source filed them. Unless noted, no stated cut-off is given here; in the data, active means inhibition above about 44%; inactive means the rest.
# Molecular target: Steroidogenic factor 1 (Homo sapiens) (UniProt Q13285)
# Assay: inverse agonism at SF1 nuclear receptor – cell-based, luminescence, high throughput, counter-screen for LRH-1 inverse agonist project (AID 651614);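 further: cells cotransfected with StAR promoter reporter and SF1 expression vector; 0% = vehicle on cells with receptor and 100% = vehicle on cells lacking receptor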
# Settings: cell-based SF1 luciferase reporter, at 3.6 µM, stronger effect = higher value
# Sequence of Steroidogenic factor 1 (Homo sapiens) (Q13285 whole entry, looked up): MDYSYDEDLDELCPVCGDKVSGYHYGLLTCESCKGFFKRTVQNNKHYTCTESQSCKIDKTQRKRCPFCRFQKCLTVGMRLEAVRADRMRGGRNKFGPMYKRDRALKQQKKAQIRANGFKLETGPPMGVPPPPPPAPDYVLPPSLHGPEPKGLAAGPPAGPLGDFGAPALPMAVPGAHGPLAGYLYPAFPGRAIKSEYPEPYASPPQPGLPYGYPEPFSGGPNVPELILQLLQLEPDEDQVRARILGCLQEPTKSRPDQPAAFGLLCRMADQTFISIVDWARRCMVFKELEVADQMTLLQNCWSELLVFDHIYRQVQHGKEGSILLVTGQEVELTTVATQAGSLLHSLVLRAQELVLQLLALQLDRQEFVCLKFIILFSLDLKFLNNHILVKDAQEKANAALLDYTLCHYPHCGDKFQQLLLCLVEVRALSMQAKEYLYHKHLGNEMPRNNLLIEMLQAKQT
row,SMILES,inhibition
1,C[C@@H]1O[C@@H](O[C@@H]2C=C3CC[C@@H]4C(CC[C@]5(C)[C@@H](c6ccc(=O)oc6)CC[C@]45O)[C@@]3(C)CC2)[C@H](O)[C@H](O)[C@H]1O (stereo partly specified),98.8% (active)
2,CCOC(=O)c1c(C)n(CC(O)CN2CCOCC2)c2cc(Br)c(OC)cc12 (stereo unspecified),47.9% (active)
3,CC(C)N(C(=O)CCl)c1ccccc1,51.7% (active)
4,Cn1cc(NC(=O)CCl)cn1,61.2% (active)
5,CCOC(=O)[C@]12Cc3cc(Cl)ccc3[C@H]1N(C1CCCCC1)C(=O)c1ccccc12,89.1% (active)
6,CC12CCC(O)CC1CCC1C2CCC2(C)C(C3=CC(=O)OC3)C(O)CC12O (stereo unspecified),74.8% (active)
7,CCOc1cc(C=O)ccc1O,47.9% (active)
8,C=C1C(=O)O[C@@H]2C[C@@H](C)[C@@H]3C4OC4C(=O)[C@@]3(C)[C@@H](O)[C@H]12 (stereo partly specified),67.9% (active)
9,C=C1[C@@H](C)[C@H]2[C@H](Cc3ccccc3)NC(=O)[C@]23OC(=O)/C=C/[C@H](O)CCC[C@@H](C)C/C=C/[C@H]3[C@@H]1O,44.3% (active)
10,CC(=O)O[C@H]1C(=O)[C@@]2(C)C([C@H](OC(=O)c3ccccc3)[C@]3(O)C[C@H](OC(=O)[C@H](O)[C@@H](NC(=O)Cc4ccccc4)c4ccccc4)C(C)=C1C3(C)C)[C@]1(OC(C)=O)CO[C@@H]1C[C@@H]2O (stereo partly specified),54.9% (active)
11,CCOC(=O)[C@]12Cc3ccc(C)cc3[C@H]1N(C1CCCCC1)C(=O)c1cc(OC)ccc12,75.1% (active)
12,CCCCn1c(NC(=O)c2ccc(Br)o2)c(C(=O)OCC)c2nc3ccccc3nc21,45.6% (active)
13,CCOC(=O)[C@]12Cc3cc(C)ccc3[C@H]1N(C1CCCCC1)C(=O)c1ccccc12,71.5% (active)
14,COC(=O)C12CCc3c(ccc4cc(OC)ccc34)C1=CC(=O)C2 (stereo unspecified),25.3% (inactive)
15,CC1=C(O)C(=O)C=C2C1=CC=C1C2(C)CCC2(C)C3CC(C)(C(=O)O)CCC3(C)CCC12C (stereo unspecified),96.7% (active)
16,COc1cc2c(cc1OC)[C@@H]1C(=O)c3ccc4c(c3O[C@@H]1CO2)C[C@H](C(C)C)O4,61.4% (active)
17,CC(=O)OC(C)(C)/C=C/C(=O)C(C)(O)C1C(O)CC2(C)C3CC=C4C(CC(O)C(=O)C4(C)C)C3(C)C(=O)CC12C (stereo unspecified),59.2% (active)
18,Cc1ccccc1-n1c(/C=C/c2ccccn2)nc2ccccc2c1=O,52% (active)
19,N#CCCn1cc(C(=O)Nc2ccccc2Br)c(-c2ccc([N+](=O)[O-])cc2)n1,51.6% (active)

row,SMILES,inhibition
1,O=[N+]([O-])c1cc(F)c(N2CCCCCC2)cc1N1CCNCC1,54.7% (active)
2,CC1CCN(C(=O)CCl)CC1,57% (active)
3,CCOC(=O)[C@]12Cc3ccc(C)cc3[C@H]1N(C1CCCCC1)C(=O)c1ccccc12,29.8% (inactive)
4,N#Cc1ccc(NC(=S)N2Cc3ccccc3-n3nncc3C2)cc1,47.5% (active)
5,Cc1ccc(-n2nc(C)cc2NC(=O)COc2cc(C)cc3oc(=O)c4c(c23)CCC4)cc1,61.2% (active)
6,CC(=O)OC1C(O)C(C)OC(OC2C(OC(=O)C3CCC4C(C3)OC3(CC(OC(=O)/C=C/c5ccccc5)C(C)CO3)C43CO3)OC(C)C(O)C2OC(C)=O)C1O (stereo unspecified),97.5% (active)
7,CC(=O)c1cn(Cc2ccccc2C#N)c2ccccc12,55.8% (active)
8,COC(=O)COc1cc(C)cc2oc(=O)c3c(c12)CCCC3,50.6% (active)
9,c1ccc2c(c1)[IH]c1ccccc1-2,64.1% (active)
10,Cc1nn(Cc2ccccc2)c(C)c1C(=O)OCC(=O)Nc1ccccc1SCC#N,52.9% (active)
11,O=C1Nc2ccccc2/C1=C/c1cnc[nH]1,40.8% (inactive)
12,OC1(c2ccc(F)cc2)CC2CCC(C1)N2Cc1nnnn1C1CCCC1 (stereo unspecified),50.3% (active)
13,NC(Cc1ccc(F)cc1)c1csc(Nc2ncccn2)n1 (stereo unspecified),38.9% (inactive)
14,O=c1[nH]c2ccccc2n1C1CCN(Cc2ccc(-c3[nH]c4cc5ncnc5cc4nc3-c3ccccc3)cc2)CC1,44% (active)
15,CCOC(=O)[C@]12Cc3cc(C)ccc3[C@H]1N(C1CCCCC1)C(=O)c1cc(OC)ccc12,78.2% (active)
16,N#CCCn1cc(C(=O)Nc2ccccc2Cl)c(-c2ccc([N+](=O)[O-])cc2)n1,59.8% (active)
17,CCOC(=O)[C@]12Cc3cc(Cl)ccc3[C@H]1N(CC(=O)OC)C(=O)c1ccccc12,64.4% (active)
18,COC(=O)C(C)Oc1cc(C)cc2oc(=O)c3c(c12)CCC3 (stereo unspecified),67.7% (active)
19,CCN(CC)C(=O)COc1cc(C)cc2oc(=O)c3c(c12)CCCC3,59% (active)

# Tested on: not listed separately
# Assay: compounds suppressing VP16-driven luciferase signal – cell-based, luminescence, high throughput, counter-screen for LRH-1 inverse agonist project (AID 651615; in the data active means inhibition above about 33%)
# Settings: Gal4-VP16 luciferase reporter cells, at 3.6 µM, stronger effect = higher value
row,SMILES,inhibition
1,C[C@@H]1O[C@@H](O[C@@H]2C=C3CC[C@@H]4C(CC[C@]5(C)[C@@H](c6ccc(=O)oc6)CC[C@]45O)[C@@]3(C)CC2)[C@H](O)[C@H](O)[C@H]1O (stereo partly specified),95.6% (active)
2,CCOC(=O)c1c(C)n(CC(O)CN2CCOCC2)c2cc(Br)c(OC)cc12 (stereo unspecified),-12.2% (inactive)
3,CC(C)N(C(=O)CCl)c1ccccc1,-6.55% (inactive)
4,Cn1cc(NC(=O)CCl)cn1,-18.7% (inactive)
5,CCOC(=O)[C@]12Cc3cc(Cl)ccc3[C@H]1N(C1CCCCC1)C(=O)c1ccccc12,92.8% (active)
6,CC12CCC(O)CC1CCC1C2CCC2(C)C(C3=CC(=O)OC3)C(O)CC12O (stereo unspecified),41% (active)
7,CCOc1cc(C=O)ccc1O,-3.05% (inactive)
8,C=C1C(=O)O[C@@H]2C[C@@H](C)[C@@H]3C4OC4C(=O)[C@@]3(C)[C@@H](O)[C@H]12 (stereo partly specified),82.8% (active)
9,C=C1[C@@H](C)[C@H]2[C@H](Cc3ccccc3)NC(=O)[C@]23OC(=O)/C=C/[C@H](O)CCC[C@@H](C)C/C=C/[C@H]3[C@@H]1O,27% (inactive)
10,CC(=O)O[C@H]1C(=O)[C@@]2(C)C([C@H](OC(=O)c3ccccc3)[C@]3(O)C[C@H](OC(=O)[C@H](O)[C@@H](NC(=O)Cc4ccccc4)c4ccccc4)C(C)=C1C3(C)C)[C@]1(OC(C)=O)CO[C@@H]1C[C@@H]2O (stereo partly specified),36.1% (active)
11,CCOC(=O)[C@]12Cc3ccc(C)cc3[C@H]1N(C1CCCCC1)C(=O)c1cc(OC)ccc12,91.8% (active)
12,CCCCn1c(NC(=O)c2ccc(Br)o2)c(C(=O)OCC)c2nc3ccccc3nc21,7.64% (inactive)
13,CCOC(=O)[C@]12Cc3cc(C)ccc3[C@H]1N(C1CCCCC1)C(=O)c1ccccc12,88.4% (active)
14,COC(=O)C12CCc3c(ccc4cc(OC)ccc34)C1=CC(=O)C2 (stereo unspecified),-1.27% (inactive)
15,CC1=C(O)C(=O)C=C2C1=CC=C1C2(C)CCC2(C)C3CC(C)(C(=O)O)CCC3(C)CCC12C (stereo unspecified),89.5% (active)
16,COc1cc2c(cc1OC)[C@@H]1C(=O)c3ccc4c(c3O[C@@H]1CO2)C[C@H](C(C)C)O4,57.4% (active)
17,CC(=O)OC(C)(C)/C=C/C(=O)C(C)(O)C1C(O)CC2(C)C3CC=C4C(CC(O)C(=O)C4(C)C)C3(C)C(=O)CC12C (stereo unspecified),59.7% (active)
18,Cc1ccccc1-n1c(/C=C/c2ccccn2)nc2ccccc2c1=O,5.08% (inactive)
19,N#CCCn1cc(C(=O)Nc2ccccc2Br)c(-c2ccc([N+](=O)[O-])cc2)n1,1.09% (inactive)

row,SMILES,inhibition
1,O=[N+]([O-])c1cc(F)c(N2CCCCCC2)cc1N1CCNCC1,9.46% (inactive)
2,CC1CCN(C(=O)CCl)CC1,-7.83% (inactive)
3,CCOC(=O)[C@]12Cc3ccc(C)cc3[C@H]1N(C1CCCCC1)C(=O)c1ccccc12,84.1% (active)
4,N#Cc1ccc(NC(=S)N2Cc3ccccc3-n3nncc3C2)cc1,10.9% (inactive)
5,Cc1ccc(-n2nc(C)cc2NC(=O)COc2cc(C)cc3oc(=O)c4c(c23)CCC4)cc1,-10.8% (inactive)
6,CC(=O)OC1C(O)C(C)OC(OC2C(OC(=O)C3CCC4C(C3)OC3(CC(OC(=O)/C=C/c5ccccc5)C(C)CO3)C43CO3)OC(C)C(O)C2OC(C)=O)C1O (stereo unspecified),97.4% (active)
7,CC(=O)c1cn(Cc2ccccc2C#N)c2ccccc12,55.5% (active)
8,COC(=O)COc1cc(C)cc2oc(=O)c3c(c12)CCCC3,-11.3% (inactive)
9,c1ccc2c(c1)[IH]c1ccccc1-2,72.8% (active)
10,Cc1nn(Cc2ccccc2)c(C)c1C(=O)OCC(=O)Nc1ccccc1SCC#N,2% (inactive)
11,O=C1Nc2ccccc2/C1=C/c1cnc[nH]1,-10.7% (inactive)
12,OC1(c2ccc(F)cc2)CC2CCC(C1)N2Cc1nnnn1C1CCCC1 (stereo unspecified),-0.39% (inactive)
13,NC(Cc1ccc(F)cc1)c1csc(Nc2ncccn2)n1 (stereo unspecified),49.8% (active)
14,O=c1[nH]c2ccccc2n1C1CCN(Cc2ccc(-c3[nH]c4cc5ncnc5cc4nc3-c3ccccc3)cc2)CC1,25% (inactive)
15,CCOC(=O)[C@]12Cc3cc(C)ccc3[C@H]1N(C1CCCCC1)C(=O)c1cc(OC)ccc12,87.9% (active)
16,N#CCCn1cc(C(=O)Nc2ccccc2Cl)c(-c2ccc([N+](=O)[O-])cc2)n1,-6.5% (inactive)
17,CCOC(=O)[C@]12Cc3cc(Cl)ccc3[C@H]1N(CC(=O)OC)C(=O)c1ccccc12,81.1% (active)
18,COC(=O)C(C)Oc1cc(C)cc2oc(=O)c3c(c12)CCC3 (stereo unspecified),-163% (inactive)
19,CCN(CC)C(=O)COc1cc(C)cc2oc(=O)c3c(c12)CCCC3,-18.9% (inactive)
